# High-throughput results as filed in PubChem.
# Anthrax LF prot: anthrax lethal factor protease inhibition; multiplex microsphere protease cleavage assay, LF; P15917; actives 0.12% (n = 360,000); inhibition, % at 10 µM; also: plate controls were buffer without enzyme for full effect and enzyme alone for no effect
# Target sequence (P15917 whole entry, looked up): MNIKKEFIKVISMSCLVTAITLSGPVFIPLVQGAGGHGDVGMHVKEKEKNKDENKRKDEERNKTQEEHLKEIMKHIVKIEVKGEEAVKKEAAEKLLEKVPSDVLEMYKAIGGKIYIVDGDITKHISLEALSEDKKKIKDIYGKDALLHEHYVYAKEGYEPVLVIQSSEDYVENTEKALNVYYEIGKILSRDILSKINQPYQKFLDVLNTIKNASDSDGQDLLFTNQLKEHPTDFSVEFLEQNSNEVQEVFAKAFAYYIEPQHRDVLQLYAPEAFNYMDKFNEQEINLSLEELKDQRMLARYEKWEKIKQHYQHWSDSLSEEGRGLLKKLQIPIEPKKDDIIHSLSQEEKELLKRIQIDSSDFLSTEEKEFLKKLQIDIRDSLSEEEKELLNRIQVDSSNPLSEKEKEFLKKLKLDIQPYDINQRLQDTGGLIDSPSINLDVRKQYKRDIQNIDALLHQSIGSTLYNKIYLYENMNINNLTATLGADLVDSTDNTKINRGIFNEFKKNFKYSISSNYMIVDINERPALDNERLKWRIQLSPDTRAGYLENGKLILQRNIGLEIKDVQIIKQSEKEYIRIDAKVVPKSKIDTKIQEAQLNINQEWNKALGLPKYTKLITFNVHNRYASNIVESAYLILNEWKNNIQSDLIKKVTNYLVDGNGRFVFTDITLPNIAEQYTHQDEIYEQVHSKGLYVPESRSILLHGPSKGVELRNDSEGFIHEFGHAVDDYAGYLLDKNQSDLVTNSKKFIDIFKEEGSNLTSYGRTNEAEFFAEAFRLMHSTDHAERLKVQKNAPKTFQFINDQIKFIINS
# BoNT F protease: BoNT F light chain protease inhibition; inhibition, % at 10 µM; Multiplex microsphere protease cleavage assay, flow cytometry; AID 588497; actives 0.22% (n = 360,000); in the data active = inhibition above about 35%, passing the limit was not always enough; inconclusive = no clear call, values can overlap the other calls; also: plate controls were buffer without enzyme for full effect and enzyme alone for no effect
# CCHFV vOTU inh: blocks the CCHF virus ovarian tumor domain protease; actives 0.55% (n = 370,000); CCHFV vOTU protease, Pep-AMC fluorescence; inhibition, % at 11.5 µM; AID 651958; in the data active = inhibition above about 30%; also: 0% = vehicle wells with enzyme and 100% = no enzyme wells
# Bead autofluor: flagged as autofluorescent in microsphere protease counterscreen | compound autofluorescence counterscreen, microsphere flow cytometry; stronger effect = higher value | fluorescence intensity (no concentration beside the values) | actives 3.1% (n = 360,000); in the data active = fluorescence intensity above about 16000; inconclusive = no clear call, values can overlap the other calls
# SARS 3CLpro inh: SARS-CoV 3CLpro protease inhibition; AID 1706; actives 0.14% (n = 290,000); inhibition, % at 6 µM; P0C6X7; recombinant SARS-CoV 3CLpro, quenched FRET peptide cleavage; in the data active = inhibition above about 12%
# BoNT A protease: blocks Botulinum neurotoxin A light chain protease; inhibition, % at 10 µM; multiplex microsphere protease substrate cleavage, flow cytometry; AID 588499; actives 0.17% (n = 360,000); also: plate controls were buffer without enzyme for full effect and enzyme alone for no effect
# Active calls of the source: *; u = inconclusive; x = no result shown. Most compounds without a hit are left out; they make up all but 3.9% or so of the library. Rule as the data show it, unless noted: active = inhibition above about 30%; inconclusive = no clear call, values can overlap the other calls; inactive = below that.
SMILES,Anthrax LF prot,BoNT F protease,CCHFV vOTU inh,Bead autofluor,SARS 3CLpro inh,BoNT A protease
O=C(OC1CC2CCC(C1)[N+]21CCCC1)C(O)(c1ccccc1)c1ccccc1 (centres undefined),x,x,10.1,x,x,x
Cc1nn(-c2ccccc2)c2c1C1(C(=O)N3c4c(cccc41)C(C)CC3(C)C)C(C#N)=C(N)O2 (centres undefined),-1.3,0.0,15.7,22394*,4.3,2.2
O=C1CCCC2=C1C1(CCCCC1)N=C(Nc1nc3ccccc3s1)N2,-2.4,-2.4,-3.3,16571*,3.4,-1.7
C[C@@H]1CN(c2ccc(N3CCNC[C@H]3C)cc2C#N)C[C@H](C)O1,x,x,22.7,x,x,x
CC(NC(=O)COC(=O)Cc1ccsc1)C1CC2CCC1C2 (centres undefined),-1.6,-4.4,-7.1,24292*,3.0,-2.7
COc1ccc(-c2cnc3c(-c4ccc(F)cc4)cnn3c2N)cc1,0.4,2.6,-8.4,3654,-6.8,-1.2
O=C(CSc1nc2ccccc2n1Cc1ccccc1Cl)NN=C/C(Br)=C/c1ccccc1,x,x,2.3,x,x,x
O=C(CNC(=O)c1ccccc1F)OC(C(=O)Nc1cc(C(F)(F)F)ccc1Cl)c1ccccc1 (centres undefined),-0.3,3.5,5.4,22099*,-0.4,2.1
CCOc1ccc(N=C/C=C/c2ccccc2)c(O)c1,0.3,-72.5,10.8,3275,2.5,35.1*
CCc1noc(C)c1C(=O)N1CCCC1,-0.9,-0.3,x,16196*,5.2,u
CN(CCOC(=O)c1cc2ccccc2o1)C1CN(Cc2cn(Cc3ccccc3F)nn2)S(=O)(=O)C1 (centres undefined),x,x,4.7,x,x,x
C=CCNC(=S)NNC(=O)Cn1c(-c2ccccc2)cc(=O)n2ncnc12,32.0*,u,8.3,3880,-2.3,-3.3
COc1ccc(CNC(=O)CCn2c(=O)oc3ccccc32)c(OC)c1,-8.8,2.3,-4.3,4537,3.5,-0.4
c1ccc(-n2ncc3c(N4CCN(c5ccccn5)CC4)nc(N4CCCCCC4)nc32)cc1,-3.0,1.0,8.0,19448*,-5.8,2.0
CCOC(=O)[C@@]12CCCC3=C1N(CCC3)C(=O)[C@H]2CC(=O)NCc1ccc(C)o1,x,x,-5.6,x,x,x
CC1CCN(S(=O)(=O)c2cc(Br)cc(C(=O)NC3=NCCS3)c2)CC1,0.0,-6.6,5.5,24164*,4.5,-0.3
CC1(C)N=C(N)NC(Nc2cccc(Br)c2)=N1,5.8,0.9,7.8,4508,0.4,0.3
COC(=O)[C@]12CCCCC=C1N(Cc1ccc(OC)cc1)C(=O)[C@@H]2CC(=O)N1CCOCC1,x,x,-7.7,x,x,x
CC(=O)c1ccc(NC(=O)C2CCCNC2=O)cc1 (centres undefined),-4.1,-1.3,-0.3,21778*,-5.3,u
O=C(NCc1cccnc1)c1cccnc1-c1nc2ccccc2s1,1.0,0.7,-0.2,22730*,1.1,1.0
COP(=O)(CC(=O)OC(C)(C)C)C(CC(C)C)NC(=O)OCc1ccccc1 (centres undefined),x,x,0.8,x,x,x
CCOc1ccc(-n2c(SCC(=O)Nc3cccc4ccccc34)nnc2-c2ccncc2)cc1,x,x,7.7,x,x,x
O=C(O)CCN1C(=O)/C(=C\c2ccc(-c3nc4ccccc4s3)o2)SC1=S,40.5*,10.8,x,2421,4.8,46.7*
Cn1c(CCNC(=O)c2ccccc2)nc2cc(NC(=O)C3CCCCC3)ccc21,-0.7,1.9,-12.6,18656*,5.7,2.6
CCCC[C@H]1C2CC(OC(=O)Nc3cccc(F)c3)C(C2)[C@H]2CCCCN21 (some centres undefined),x,x,2.0,x,x,x
SMILES,Anthrax LF prot,BoNT F protease,CCHFV vOTU inh,Bead autofluor,SARS 3CLpro inh,BoNT A protease
COc1ccc(C(=O)CSc2nnc(CN3CCCCC3)n2-c2ccc(F)cc2)cc1OC,1.6,-28.0,-10.9,2073,-4.2,-0.5
Cn1cccc1CC(=O)NN=C/C=C\c1ccco1,x,x,20.7,x,x,x
COc1ccc(-n2c(COc3ccc(Cl)cc3)nnc2SCC(=O)Nc2ccc3c(c2)OCO3)cc1,x,x,4.6,x,x,x
COC(=O)c1cc(OC)c(OC)cc1NC(=S)N1CCCC(CO)C1 (centres undefined),4.2,1.0,-8.2,22143*,-8.5,1.0
COCCCNC(=O)/C=C/c1ccc(Cl)cc1Cl,-9.5,-16.6,-6.1,3758,6.5,-1.4
Cc1cc2nnc(SCC(=O)N3C(C)CCCC3C)n2c(N)n1 (centres undefined),-7.4,-1.5,1.0,22651*,5.4,u
CC(=O)c1cccc(NC(=O)CN(c2ccccc2F)S(C)(=O)=O)c1,0.2,2.2,-15.0,22974*,4.7,0.6
O=C1NC(=O)N(Cc2cccs2)C(=O)/C1=C/c1ccc(N2CCOCC2)cc1,-8.9,-9.0,17.6,3175,2.9,0.0
